Results: PubChem BioAssay AID1835 (Johns Hopkins Ion Channel Center, 2009)
Screen size: about 2,400 compounds; about 750 (31%) were called active.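 How the source made its calls: active means median signal gain over dofetilide-blocked control wells reaching their mean plus 3 SD, so readout 1 at least 0; inactive means the rest.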 The list shows a part of the results.

Biological target: Voltage-gated inwardly rectifying potassium channel KCNH2 (Homo sapiens) (UniProt Q12809)
Assay: hERG protection against dofetilide inhibition, confirmation, cell-based, thallium flux, duplicate retest, dofetilide IC70 (AID 1835)
Details: hERG cell line, FluxOR thallium flux, dofetilide-blocked; at 10 µM; hits give high values

Sequence of Voltage-gated inwardly rectifying potassium channel KCNH2 (Homo sapiens) (Q12809 whole entry, looked up): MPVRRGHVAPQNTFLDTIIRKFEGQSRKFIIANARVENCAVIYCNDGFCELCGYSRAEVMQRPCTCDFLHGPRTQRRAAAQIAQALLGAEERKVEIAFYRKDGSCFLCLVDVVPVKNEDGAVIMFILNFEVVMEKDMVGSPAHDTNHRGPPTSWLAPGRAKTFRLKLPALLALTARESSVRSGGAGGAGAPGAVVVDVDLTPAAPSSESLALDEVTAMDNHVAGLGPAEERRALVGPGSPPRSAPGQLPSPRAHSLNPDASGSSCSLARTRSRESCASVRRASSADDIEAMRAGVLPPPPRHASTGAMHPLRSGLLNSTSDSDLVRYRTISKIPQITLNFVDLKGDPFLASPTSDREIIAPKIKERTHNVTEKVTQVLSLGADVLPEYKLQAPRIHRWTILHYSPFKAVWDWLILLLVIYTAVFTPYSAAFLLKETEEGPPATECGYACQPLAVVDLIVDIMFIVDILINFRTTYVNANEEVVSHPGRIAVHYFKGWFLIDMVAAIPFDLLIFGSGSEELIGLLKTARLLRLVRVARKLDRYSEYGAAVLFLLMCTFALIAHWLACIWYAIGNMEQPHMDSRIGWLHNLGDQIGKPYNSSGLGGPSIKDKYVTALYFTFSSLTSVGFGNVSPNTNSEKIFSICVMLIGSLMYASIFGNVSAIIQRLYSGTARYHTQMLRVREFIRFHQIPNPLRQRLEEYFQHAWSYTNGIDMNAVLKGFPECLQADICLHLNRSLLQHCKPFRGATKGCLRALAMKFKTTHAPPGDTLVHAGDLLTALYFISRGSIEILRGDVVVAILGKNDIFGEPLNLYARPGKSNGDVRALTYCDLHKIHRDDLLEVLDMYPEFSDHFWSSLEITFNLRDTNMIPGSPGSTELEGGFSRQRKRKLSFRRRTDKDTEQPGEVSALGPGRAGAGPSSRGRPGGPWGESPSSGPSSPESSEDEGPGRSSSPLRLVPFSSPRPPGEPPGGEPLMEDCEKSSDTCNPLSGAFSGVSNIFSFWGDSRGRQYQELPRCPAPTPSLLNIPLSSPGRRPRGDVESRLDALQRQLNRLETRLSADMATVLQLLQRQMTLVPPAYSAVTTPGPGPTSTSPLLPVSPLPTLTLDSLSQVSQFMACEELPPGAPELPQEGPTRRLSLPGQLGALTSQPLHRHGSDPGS

SMILES	activity increase over dofetilide control, less the hit threshold
COc1cc(C2C(C#N)=C(N)Oc3c2ccc2ccccc32)ccc1OCC(=O)Nc1ccc(C)cc1 (stereo unspecified)	-19% (inactive)
COCCn1cnc2c1c(=O)n(CC#N)c(=O)n2Cc1ccccc1	-14% (inactive)
CCCCNC(=O)c1onc(CSc2nc3ccccc3[nH]2)c1C(=O)NCCCC	-12% (inactive)
COc1ccc(OC)c(NC(=O)C(=O)NNC(=O)c2cccs2)c1	8% (active)
CCCN(C(=O)c1ccco1)c1nnc(-c2ccncc2)s1	5% (active)
Oc1c(N=NC(=S)Nc2ccccc2F)c2ccccc2n1Cc1cccc(Cl)c1	-1% (inactive)
COc1cccc(-n2nc(C(=O)O)c3ccccc3c2=O)c1	11% (active)
CCOCCOCN(C#N)c1nc(OC)nc(N(C)C)n1	-22% (inactive)
Cc1nc(Oc2ccc(Cl)cc2)c2oc3ccccc3c2n1	-9% (inactive)
O=C(N/N=C\c1coc2ccccc2c1=O)c1ccco1	-24% (inactive)
O=C1C=C(Nc2cccc3cccnc23)c2ccccc2C1=O	-5% (inactive)
COc1ccc(N(C(=O)c2ccco2)S(=O)(=O)c2cccs2)cc1	-6% (inactive)
COc1ccc(C(=O)CNc2ccccc2C#N)cc1	-11% (inactive)
O=C(NC(=S)Nc1nc2c(s1)CSc1ccccc1-2)c1ccccc1	21% (active)
Cn1c(=S)[nH]c2sc3c(c2c1=O)CCC(C(C)(C)C)C3 (stereo unspecified)	59% (active)
CCOC(=O)C(=CNc1ccc(N2CCOCC2)cc1)C(=O)OCC	0% (inactive)
CCN1CCN(CCNC(=O)CCCn2nc(C)c3c(C)n(-c4ccc(C)cc4)nc3c2=O)CC1	-8% (inactive)
Cc1ccccc1C(=O)NC(=S)Nc1sc2c(c1C#N)CCC(C)C2 (stereo unspecified)	-13% (inactive)
CCc1ccc(C(=O)CSc2nc3ccccc3c(=O)[nH]2)cc1	-16% (inactive)
O=C(NCc1cccc(Cl)c1)c1ccncc1	-10% (inactive)
CCC(C)(C)C1CCc2c(sc(NC(=O)c3ccccc3C(=O)O)c2C#N)C1 (stereo unspecified)	18% (active)
CC[C@@H](C(=O)[C@@H](C)[C@@H](O)[C@H](C)CCc1ccc(C)c(O)c1C(=O)O)[C@H]1O[C@](CC)([C@H]2CC[C@](O)(CC)[C@H](C)O2)C[C@@H]1C	93% (active)
CC1CN(S(=O)(=O)c2ccc(-c3nc4ccccc4s3)cc2)CC(C)O1 (stereo unspecified)	7% (active)
O=C(O)CC1S/C(=N/N=C/c2ccc(-c3ccccc3[N+](=O)[O-])o2)NC1=O (stereo unspecified)	-22% (inactive)
Cc1ccc(-c2noc(CCC(=O)NC3CCCC3)n2)cc1	-7% (inactive)
Cc1cc(C)n2nc(SCC(=O)NC3CCCCC3C)nc2n1 (stereo unspecified)	-19% (inactive)

SMILES	activity increase over dofetilide control, less the hit threshold
O=C(O)c1cc(/C=N\O)ccc1OCc1ccccc1	-9% (inactive)
CCC1(c2ccc(Cl)cc2)NC(=S)N(c2ccc(C)cc2)N1 (stereo unspecified)	66% (active)
COC(=O)c1cccc(/C=N/NC(N)=S)c1O	-9% (inactive)
Fc1ccccc1N1CCN(c2cnc3ccccc3n2)CC1	-9% (inactive)
COCC1CCCN(C(=O)c2ccc3oc(C(C)C)nc3c2)C1 (stereo unspecified)	-12% (inactive)
COc1ccc(CNC(=O)C2CCCN2)cc1OC (stereo unspecified)	-14% (inactive)
CC(O)C(NS(=O)(=O)c1ccc(Cl)cc1)C(=O)OCc1cc([N+](=O)[O-])cc2c1OCOC2 (stereo unspecified)	-12% (inactive)
C/C(=N/NC(=O)c1cc2ccccc2cc1O)c1ccco1	40% (active)
CCCn1c(=S)[nH]c2ccc(C(F)(F)F)cc21	-3% (inactive)
COc1ccc(Cc2c(O)nc(SCC(C)C)[nH]c2=O)cc1	-18% (inactive)
COc1ccc(Cl)cc1N(C)C(=O)CCNC(=O)Cn1cnc2ccccc2c1=O	-11% (inactive)
C[n+]1ccccc1/C=C/c1c(F)cccc1F	-2% (inactive)
O=C(CCCc1c[nH]c2ccccc12)Nc1ccc(S(=O)(=O)Nc2ncccn2)cc1	-19% (inactive)
CCN(Cc1ccccc1)C(=S)NC(=O)c1ccccc1Br	47% (active)
Cc1oc2ccc(OCc3ccc(Cl)cc3)cc2c1C(=O)O	-7% (inactive)
COc1ccc(NC(=O)C(=O)NNC(=O)COc2ccc(Cl)cc2)c(OC)c1	30% (active)
Cc1ccc(C(=O)NC(=S)N(C)C2CCCCC2)cc1Br	-5% (inactive)
Cc1cccc(C(=O)CC(=O)c2cc(Cl)ccc2O)c1	-7% (inactive)
Cc1ccc2oc3c(c(=O)c2c1)C(c1cccs1)N(CCCN(C)C)C3=O (stereo unspecified)	11% (active)
CCN(c1ccccc1)S(=O)(=O)c1ccc(NC(=S)NC(=O)c2ccc(Br)o2)cc1	20% (active)
CCOc1ccc(N=Nc2cc(C(C)C)ccc2O)cc1	-9% (inactive)
Cc1ccc(CNC(=O)CN2C(C)CCCC2C)cc1 (stereo unspecified)	-7% (inactive)
O=C(NC(=S)Nc1ccccc1N1CCCC1)c1ccco1	4% (active)
Cc1ccc(C(=O)Nc2nc(=O)n(C)s2)cc1	-1% (inactive)
CC(=O)CSc1ncnc2sc3c(c12)CCC(C)C3 (stereo unspecified)	72% (active)
